{"source": "PubChem BioAssay AID1376", "about": "(SRMLSC, 2008)", "note": "The campaign covered roughly 220,000 compounds. About 530 (0.24%) were called active. The entries come from a sample that favours actives as a whole. Entries with a potency or affinity are not part of this list. A number with no mark means an inactive call. Rule as the data show it: active = inhibition above about 13%; inconclusive = no clear call, values can overlap the other calls; inactive = below that.", "data": [{"target": "Bifunctional protein GlmU (Mycobacterium tuberculosis (strain ATCC 25618 / H37Rv)) (UniProt P9WMN3)", "sequence (P9WMN3 whole entry, looked up)": "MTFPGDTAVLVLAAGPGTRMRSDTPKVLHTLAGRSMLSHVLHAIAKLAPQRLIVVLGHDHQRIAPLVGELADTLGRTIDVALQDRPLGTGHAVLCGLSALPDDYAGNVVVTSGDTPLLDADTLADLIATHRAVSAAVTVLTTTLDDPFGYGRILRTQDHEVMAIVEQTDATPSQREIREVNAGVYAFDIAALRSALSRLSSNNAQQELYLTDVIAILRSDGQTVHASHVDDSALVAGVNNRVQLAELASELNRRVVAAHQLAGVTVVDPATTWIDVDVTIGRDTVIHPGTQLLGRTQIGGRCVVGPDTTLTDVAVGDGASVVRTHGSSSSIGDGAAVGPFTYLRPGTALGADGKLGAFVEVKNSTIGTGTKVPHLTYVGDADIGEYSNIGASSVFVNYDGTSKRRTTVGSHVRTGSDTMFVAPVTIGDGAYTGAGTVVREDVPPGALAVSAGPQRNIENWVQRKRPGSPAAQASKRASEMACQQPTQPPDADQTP", "assay": "inhibition of mycobacterial GlmU enzyme – biochemical, glucosamine-1-phosphate acetyltransferase (AID 1376);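 also: 0% = complete reaction with vehicle and 100% = reaction without substrate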", "conditions": "M. tuberculosis GlmU acetyltransferase enzyme assay; stronger effect = higher value;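 tested at 30 µM in the primary screen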", "values": [{"smiles": "Cc1ccc(/C=C2\\SC(=S)N(CC3CCCO3)C2=O)o1", "note": "(stereo unspecified)", "inhibition": "9.7%"}, {"smiles": "COc1ccc(CCNC(=O)COC(=O)CCC(=O)c2ccc(F)cc2)cc1", "inhibition": "1.09%"}, {"smiles": "Cc1ccc(C)n1-c1sc2c(c1C(=O)O)CCCC2", "inhibition": "11.2%"}, {"smiles": "CN(C)c1cc(Nc2ccc(O)cc2)c([N+](=O)[O-])c2nonc12", "inhibition": "0.57%"}, {"smiles": "COc1cc(S(=O)(=O)N2CCOCC2)ccc1NC(=O)CSc1nnc(N)s1", "inhibition": "10.7%"}, {"smiles": "O=C(NC1CCN(C(=O)N2c3ccccc3Sc3ccccc32)CC1)c1ccccc1Cl", "inhibition": "2.41%"}, {"smiles": "COc1ccc(OC)c(NC(=O)COC(=O)c2ccc(S(=O)(=O)N3CCOCC3)cc2)c1", "inhibition": "14.5% (active)"}, {"smiles": "O=c1[nH]nc(SCc2nnc(-c3cccc(Cl)c3)o2)n1C1CCCCC1", "inhibition": "1.07%"}, {"smiles": "CCc1ccccc1Nc1nc(N)nc(COC(=O)c2cccn2C)n1", "inhibition": "13.1% (active)"}, {"smiles": "COc1ccc(Cl)cc1N(C(C)C(=O)NC1CCCC1)S(C)(=O)=O", "note": "(stereo unspecified)", "inhibition": "-1.06%"}, {"smiles": "Cc1cccc(-n2c(=O)[nH]c3c(C(N)=O)nc(C(C)C)nc32)c1", "inhibition": "0.14%"}, {"smiles": "Cn1c(=NC(=O)CN2C(=O)C3CC=CCC3C2=O)sc2ccccc21", "note": "(stereo unspecified)", "inhibition": "-0.18%"}, {"smiles": "COc1ccccc1CCNC1CCC(C)CC1", "note": "(stereo unspecified)", "inhibition": "1.25%"}, {"smiles": "N=C1S/C(=C\\c2ccco2)C(=O)N1c1ccc2c(c1)OCO2", "inhibition": "5.07%"}, {"smiles": "Cc1occc1C(=O)N/N=C/c1ccccc1[N+](=O)[O-]", "inhibition": "-3.47%"}, {"smiles": "O=C(N/N=C/C=C/c1ccc(Br)cc1)C(O)c1ccccc1", "note": "(stereo unspecified)", "inhibition": "-4.11%"}, {"smiles": "Cn1nccc1NC(=O)c1nccnc1C(=O)O", "inhibition": "-4.84%"}, {"smiles": "CCC1(C)Cc2c(C#N)c(N)n(-c3ccccc3)c(=S)c2CO1", "note": "(stereo unspecified)", "inhibition": "6.07%"}, {"smiles": "Nc1ccc(S(=O)(=O)N2CCCC2)cc1Cl", "inhibition": "0.44%"}, {"smiles": "COC(=O)c1cnc(N2CCCN(S(=O)(=O)c3ccc(C(F)(F)F)cc3)CC2)nc1C(F)(F)F", "inhibition": "1.89%"}, {"smiles": "Cc1onc(-c2ccccc2Cl)c1C(=O)N1CCN=C1SCc1cccnc1", "inhibition": "27.2% (active)"}, {"smiles": "COc1cc2c(cc1OC)C(SC)=NC(C)(C)C2", "inhibition": "8.72%"}, {"smiles": "Cc1ccc(S(=O)(=O)N2CCCOC2CNC(=O)C(=O)NC2CCCCC2)cc1", "note": "(stereo unspecified)", "inhibition": "-5.78%"}, {"smiles": "Cc1cc(Cl)ccc1OCC(=O)OCC(=O)Nc1ccc(F)c([N+](=O)[O-])c1", "inhibition": "4.62%"}, {"smiles": "COc1cc(C2C=C(c3cccs3)Nc3ncnn32)cc(OC)c1OC", "note": "(stereo unspecified)", "inhibition": "-2.57%"}, {"smiles": "CCc1c(O)nc(SCC(=O)NCc2ccco2)[nH]c1=O", "inhibition": "-0.2%"}, {"smiles": "Cc1nc2cccc(C(=O)NC3CCCCC3)c2o1", "inhibition": "14.4% (active)"}, {"smiles": "C/C=C(\\C)CN1CCN(c2cc(C)ccc2C)CC1", "inhibition": "-5.99%"}, {"smiles": "Cc1ccc(NC(=O)CSc2nnc(-c3ccco3)c(-c3ccco3)n2)cc1", "inhibition": "6.2%"}, {"smiles": "N=C1/C(=C\\c2ccc(-c3cc(Cl)cc(Cl)c3)o2)C(=O)N=C2SC=C(c3ccccc3)N12", "inhibition": "-7.2%"}, {"smiles": "COc1cc(/C=N/Nc2nc3ccccc3s2)cc([N+](=O)[O-])c1O", "inhibition": "13.2% (active)"}, {"smiles": "O=S(=O)(NCc1ccccc1)c1ccc(F)cc1Br", "inhibition": "6.02%"}, {"smiles": "Cc1cc2c(o1)CC(C)(C)CC2=O", "inhibition": "1.91%"}, {"smiles": "COc1cc2c(cc1NC(=O)Cn1cnc3c1c(=O)n(C)c(=O)n3C)oc1ccccc12", "inhibition": "9.92%"}, {"smiles": "O=C(c1ccc(O)cc1)c1ccc(C(=O)c2ccc(O)cc2)cc1", "inhibition": "-1.69%"}, {"smiles": "CCc1nc(N2CCN(S(C)(=O)=O)CC2)c2c3c(sc2n1)CCCC3", "inhibition": "-2.08%"}, {"smiles": "c1cncc(-c2nnc3n2CCC3)c1", "inhibition": "-0.26%"}, {"smiles": "COc1ccc(C(=O)Nc2cccc(OC)c2)cc1", "inhibition": "6.57%"}, {"smiles": "CC1CC(=O)c2c(cc3c(-c4c(O)cc(O)c5c(O)c6c(cc45)OC(C)CC6=O)c(O)cc(O)c3c2O)O1", "note": "(stereo unspecified)", "inhibition": "18.9%"}, {"smiles": "COc1c(C)cc(S(=O)(=O)NC2CC(C)(C)NC(C)(C)C2)c(C)c1C", "inhibition": "-0.79%"}, {"smiles": "O=C(Nc1ccccc1N1CCOCC1)c1ccc(Cl)c(S(=O)(=O)NCc2ccco2)c1", "inhibition": "0.84%"}, {"smiles": "O=C(Nc1cc2c(ccc3ccccc32)oc1=O)C1CCCCC1", "inhibition": "0.95%"}, {"smiles": "Cc1coc(NC(=O)CSc2nc(-c3ccc(Cl)cc3)cc(C(F)(F)F)c2C#N)n1", "inhibition": "3.77%"}, {"smiles": "CC1CCN(C(=O)CCCOc2ccc(Cl)cc2)CC1", "inhibition": "-3.73%"}, {"smiles": "CCCN(Cc1cc2ccccc2[nH]c1=O)C(=O)c1cccc([N+](=O)[O-])c1", "inhibition": "-2.01%"}, {"smiles": "O=c1oc2ccccc2c(Nc2ccccc2)c1[N+](=O)[O-]", "inhibition": "0.42%"}, {"smiles": "O=c1cc(Cl)[nH]c(=O)n1CCNc1ncc(C(F)(F)F)cc1Cl", "inhibition": "-0.65%"}, {"smiles": "O=C(NCc1n[nH]c(=S)n1-c1ccc(F)cc1)c1ccco1", "inhibition": "3.33%"}, {"smiles": "Nc1cc(C(=O)O)c(N)c2c1C(=O)c1ccccc1C2=O", "inhibition": "12.9% (active)"}, {"smiles": "Cc1cc(C)c2c(=O)n(CC(=O)Nc3ccc(Br)c(C)c3)sc2n1", "inhibition": "-1.95%"}, {"smiles": "CC(C)(C)OC(=O)N/N=C\\c1ccc[nH]1", "inhibition": "-8.2%"}, {"smiles": "Nc1c(C(=O)N2CCOCC2)sc(=S)n1-c1ccccc1", "inhibition": "13.9% (active)"}, {"smiles": "COC(=O)CCN(C(=O)c1cccc([N+](=O)[O-])c1)c1ccccn1", "inhibition": "2.81%"}, {"smiles": "COCCCNc1nc2nonc2nc1N1CCN(C2CCCC2)CC1", "inhibition": "-4.2%"}, {"smiles": "Cc1ccc(C2=N/C(=C\\N(C)C)C(=O)O2)cc1", "inhibition": "1.44%"}, {"smiles": "COc1cccc(C2Nc3c(F)cc(Br)cc3C3C=CCC32)c1OC", "note": "(stereo unspecified)", "inhibition": "0.44%"}, {"smiles": "O=C(CSc1nnc(-c2ccccc2Cl)n1Cc1ccco1)Nc1ccc2c(c1)OCCO2", "inhibition": "-6.82%"}, {"smiles": "CC[n+]1c(/C=C/c2ccc(N(C)C)cc2)ccc2ccccc21", "inhibition": "2.12%"}, {"smiles": "CCCCCCNCc1c(F)cccc1Cl", "inhibition": "-1.27%"}, {"smiles": "O=C(CSc1nnc(-c2ccco2)c(-c2ccco2)n1)Nc1ccccc1", "inhibition": "13.4% (active)"}, {"smiles": "COc1cccc(OC)c1C(=O)N1CCN(Cc2ccccc2C(F)(F)F)CC1", "inhibition": "3.68%"}]}]}
